Reference: PubChem BioAssay (NCI)
This is part of a sample that, as a whole, favours compounds with a hit. Of some 79,000 tested, about 15% had one in any assay. Rule as the data show it: active = growth inhibition above about 70%; inactive = the rest.

What was measured:
[1] = NCI Yeast Anticancer Drug Screen. Data for the rad50 strain (AID 155);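 also: 0% = growth of vehicle-only cultures of the same strain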; details: S. cerevisiae rad50 strain growth inhibition; at 50.0 µM; stronger effect = higher value
In short: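 Cells are treated with compound, grown, and their growth is then scored against vehicle-only cultures of the same repair-deficient yeast strain.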

[2] = NCI Yeast Anticancer Drug Screen. Data for the mec2-1 strain (AID 157); details: S. cerevisiae mec2-1 strain, at 50.0 µM, stronger effect = higher value
In short: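 Each compound was tested on mec2-1 yeast, a strain altered in DNA damage repair or cell cycle control. Growth inhibition is reported relative to vehicle.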

[3] = NCI Yeast Anticancer Drug Screen. Data for the sgs1 mgt1 strain (AID 161);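 also: 0% = growth of cultures given vehicle only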; details: S. cerevisiae sgs1 mgt1 strain, at 50.0 µM, stronger effect = higher value
In short: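 Genetically altered yeast, compound exposure, growth inhibition relative to vehicle.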

[4] = NCI Yeast Anticancer Drug Screen. Data for the cln2 rad14 strain (AID 165);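 also: 0% = growth equal to vehicle treated cultures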; details: S. cerevisiae cln2 rad14 strain, at 50.0 µM, stronger effect = higher value
In short: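 Test compounds were added to cln2 rad14 yeast cultures; inhibition of growth was then determined by comparison with vehicle treatment.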

[5] = NCI Yeast Anticancer Drug Screen. Data for the bub3 strain (AID 167); details: S. cerevisiae bub3 mutant strain, at 50.0 µM, stronger effect = higher value
In short: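 Part of a panel of yeast mutants defective in DNA damage repair or cell cycle regulation. Each strain is grown with compound, and inhibition is calculated relative to solvent-treated cultures.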

[6] = NCI Yeast Anticancer Drug Screen. Data for the mlh1 rad18 strain (AID 175); details: S. cerevisiae mlh1 rad18 strain growth inhibition; at 50.0 µM; stronger effect = higher value
In short: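 Inhibition values reflect reduced growth of mutant yeast versus vehicle-treated controls following compound exposure; the mutations affect DNA damage repair.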

Measured: growth inhibition

Cc1ccc(S(=O)(=O)NN=C2CC3C4CCC5C4CC3C25)cc1 (stereo unspecified)
inactive: [1] 21.9% | [2] -4.5% | [3] 15.9% | [4] 12% | [5] -13.5% | [6] 7.1%

COC(=O)[C@H](Cc1c[nH]c2ccccc12)NP(=O)(O)OCC1C=CC(n2cc(C)c(=O)[nH]c2=O)O1 (stereo partly specified)
inactive: [1] -8.5% | [2] -7.75% | [3] -9.6% | [4] 6.8% | [5] -13.1% | [6] -49.7%

CCc1ccc(-c2c(-c3ccccc3)c(-c3ccccc3)c(-c3ccccc3)c(-c3ccccc3)c2-c2ccccc2)cc1
inactive: [1] 31.1% | [2] 6.3% | [3] 21.9% | [4] 26.1% | [5] -6.3% | [6] 30.9%

S=C1N=C(Cl)/C(=C\c2ccccc2)N1
inactive: [1] -4.65% | [2] -23.9% | [3] 3.45% | [4] 24.1% | [5] 11.5% | [6] -14.4%

CC(C)(C)/[N+]([O-])=C/C(c1ccccc1)C(/C=[N+](/[O-])C(C)(C)C)c1ccccc1 (stereo unspecified)
inactive: [1] -3.5% | [2] -4.5% | [3] -15.3% | [4] 3.85% | [5] -2.1% | [6] -18.6%

COc1ccc(-n2nnnc2C2(Nc3ccccc3)CCN(Cc3ccccc3)CC2)cc1
inactive: [1] -22.4% | [2] -8.4% | [3] -1.4% | [4] 2.65% | [5] -2.15% | [6] 10.4%

CCOC(=O)CSc1ncnc2nc[nH]c12
inactive: [1] 31.2% | [2] -9.35% | [3] -6% | [4] 6.25% | [5] 17% | [6] 9.75%

O=C(CC[N+](=O)[O-])OCC1OC(OC(=O)CC[N+](=O)[O-])C(O)C(O)C1O (stereo unspecified)
inactive: [1] 23% | [2] 0.85% | [3] 28.4% | [4] 34.1% | [5] 14.8% | [6] 38.8%

OC1CCCC2OC2CC1 (stereo unspecified)
inactive: [1] 0.4% | [2] 6.55% | [3] -9.5% | [4] 11.7% | [5] 7.25% | [6] 13.9%

COc1cc(C(SCc2ccccc2)SCc2ccccc2)ccc1O
inactive: [1] 28.6% | [2] 12.2% | [3] 30.9% | [4] 28.6% | [5] 17.4% | [6] 28.6%

CNCc1cccc(OC)c1OC
inactive: [1] -1.05% | [2] -5.4% | [3] -2.35% | [4] -0.6% | [5] 16.2% | [6] -2.7%

CCCCCC/C=C/CCCCCCCC(=O)O
inactive: [1] 3.15% | [2] -25.1% | [3] 5.3% | [4] -9.9% | [5] -1.75% | [6] -16.9%

N#CC1(C2CC(=O)N(c3ccccc3)C2=O)CCCCC1=O (stereo unspecified)
inactive: [1] 10.4% | [2] -21.7% | [3] 26.5% | [4] -3.1% | [5] 2% | [6] -6.7%

Cc1ccc(S(=O)(=O)N/N=C/C(O)C(O)C(O)C(O)CO)cc1 (stereo unspecified)
inactive: [1] 5.9% | [2] -5.15% | [3] -14.8% | [4] -34.1% | [5] -8.45% | [6] 12.3%

COc1ccc(OC)c2c3c([nH]c12)C(=O)Nc1nc(N)nc(N)c1C3
inactive: [1] 42.9% | [2] 19.9% | [3] 30.4% | [4] 21.8% | [5] 31.9% | [6] 40.5%

CNC(=O)O[C@H]1C(=O)O[C@@H]2C[C@H]3C(C)=C(O)C(=O)C[C@]3(C)[C@H]3[C@@H](O)[C@H](O)[C@@]4(C(=O)OC)OC[C@]32[C@@H]14
inactive: [1] 24.9% | [2] 16.4% | [3] 1.95% | [4] 7.3% | [5] 14.9% | [6] 16.9%

CCCCCCCCCCCCCCCCCCn1cnc2c(=S)nc[nH]c21
inactive: [1] -37.5% | [2] -2.2% | [3] -0.75% | [4] -20.5% | [5] 0.5% | [6] -34.1%

Cc1cc(CSCCc2nc3ccccc3[nH]2)c(O)c(CSCCc2nc3ccccc3[nH]2)c1
inactive: [1] 15.1% | [2] 3.8% | [3] 5.55% | [4] -42% | [5] -6.65% | [6] 14.4%

COc1ccc(C(=O)CCl)c(O)c1OC
inactive: [1] -4.95% | [2] 5.95% | [3] -5.6% | [4] 14.8% | [5] 5.7% | [6] 11.8%

CCCCCCC(O)CC[C@H]1CCC[C@@H](C)N1 (stereo partly specified)
inactive: [1] 46% | [2] 26.3% | [3] 39.5% | [4] 38.9% | [5] 45.5% | [6] 38.5%

COC(=O)NC(Cc1ccccc1)NC(=O)OC(C)(C)C (stereo unspecified)
inactive: [1] -30.6% | [2] -46% | [3] -20.5% | [4] -0.95% | [5] -4.25% | [6] -12.9%
